# Laboratory results from PubChem BioAssay.
# Activity calls are given as the source filed them.
# Legend:
# [1] = small molecules captured by biotinylated probe aFSTL3 – biochemical, small-molecule microarray, fluorescence 635/667, stem cell growth factor project, primary screen (AID 1064); conditions: higher = more signal;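 further: measures binding of the biotinylated anti-FSTL3 antibody to printed compounds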
# [2] = binders from COS7 lysate, DM2A8 probe, primary screen, torsin A project, cell lysate, small-molecule microarray, fluorescence 635/667 (AID 1065); conditions: higher = more signal, COS7 lysate expressing mutant human TOR1A
# [3] = small molecules captured by biotinylated probe aFGF2 – biochemical, small-molecule microarray, fluorescence 635/667, stem cell growth factor project, primary screen (AID 1067); conditions: higher = more signal;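 further: measures binding of biotinylated aFGF2 protein to printed compounds on slides; z-score merges feature fluorescence and signal-to-noise across triplicate slides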
# [4] = small molecules captured by biotinylated probe aFGF10 – biochemical, small-molecule microarray, fluorescence 635/667, stem cell growth factor project, primary screen (AID 1071); conditions: higher = more signal;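 further: score merges 667 nm spot intensity and signal to noise from triplicate slides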
# [5] = molecular target: Neurogenic locus notch homolog protein 2 (Homo sapiens) (UniProt Q04721); assay: small molecules binding Notch2 protein – biochemical, small-molecule microarray, 635 nm fluorescence, stem cell growth factors, primary screen (AID 1073); conditions: higher = more signal
# [6] = molecular target: Pro-neuregulin-1, membrane-bound isoform (Homo sapiens) (UniProt Q02297); assay: small molecules binding neuregulin-1 protein – biochemical, small-molecule microarray, fluorescence 635/667, psychiatric disease protein project, primary screen (AID 1075); conditions: NRG1 binding, 635 nm fluorescence, higher = more signal;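 further: score combines 667 nm spot fluorescence with signal to noise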
# Pro-neuregulin-1, membrane-bound isoform (Homo sapiens), sequence (Q02297 whole entry, looked up, the tested form may be a part, canonical isoform): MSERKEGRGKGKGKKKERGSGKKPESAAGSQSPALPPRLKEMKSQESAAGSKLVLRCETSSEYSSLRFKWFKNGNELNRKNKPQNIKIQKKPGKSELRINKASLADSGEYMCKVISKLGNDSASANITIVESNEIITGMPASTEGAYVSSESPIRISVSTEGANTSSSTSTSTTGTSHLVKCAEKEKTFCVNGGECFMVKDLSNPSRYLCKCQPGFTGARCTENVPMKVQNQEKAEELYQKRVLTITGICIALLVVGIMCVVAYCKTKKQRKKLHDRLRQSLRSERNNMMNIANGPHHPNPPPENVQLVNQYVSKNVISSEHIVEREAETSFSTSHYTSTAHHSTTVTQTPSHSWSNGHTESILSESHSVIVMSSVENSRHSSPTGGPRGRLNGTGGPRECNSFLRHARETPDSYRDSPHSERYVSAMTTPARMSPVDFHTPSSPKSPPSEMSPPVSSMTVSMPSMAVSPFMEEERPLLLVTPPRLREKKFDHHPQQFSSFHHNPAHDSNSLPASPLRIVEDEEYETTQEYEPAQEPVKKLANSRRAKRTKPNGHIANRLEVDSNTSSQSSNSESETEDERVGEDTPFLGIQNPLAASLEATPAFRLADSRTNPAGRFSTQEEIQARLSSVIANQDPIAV
# [7] = system: Neuregulin-1 EGF-like domain; assay: small molecules binding NRG1 EGF domain – biochemical, small-molecule microarray, 635 nm fluorescence, primary screen (AID 1081); conditions: higher = more signal;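 further: binding of the protein to compounds printed on small-molecule microarray slides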
# [8] = FRG1 expression reporter modulators in myotubes – cell-based, C2C12 myotubes, firefly/Renilla luciferase, luminescence, FRG1 inhibition for FSHD, primary screen (AID 1084); conditions: FRG1 promoter luciferase, higher = more signal, called active from +8 up or from −8 down
# [9] = small molecules captured by biotinylated probe aFST – biochemical, small-molecule microarray, fluorescence 635/667, stem cell growth factor project, primary screen (AID 1086); conditions: higher = more signal;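 further: score merges 667 nm fluorescence with signal-to-noise of each printed compound spot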
# [10] = binders of probe aHhip on microarray, primary screen, stem cell growth factor project, biochemical, small-molecule microarray, fluorescence 635/667 (AID 1087); conditions: higher = more signal;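 further: score merges spot fluorescence at 667nm with spot signal to noise ratio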
# [11] = system: PRMT1 (protein arginine N-methyltransferase 1); assay: small molecules binding arginine methyltransferase PRMT1 – biochemical, small-molecule microarray, 635 nm fluorescence, primary screen (AID 1088); conditions: higher = more signal;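 further: binding of Prmt1 protein to compounds spotted on small-molecule microarray slides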
# [12] = growth effects on S. cerevisiae YJM789 – YJM789 clinical isolate, OD600, 24 h, basal, primary screen (AID 1089); conditions: higher = more signal, called active from +8 up or from −8 down;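 further: growth of clinical yeast isolate S. cerevisiae YJM 789 seeded 1000 cells per well; test concentration not given here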
# [13] = S. pombe growth modifiers, basal conditions – strain 972, OD600, 24 h, no modulator, primary screen (AID 1090);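 further: basal condition with compound alone and no growth modifier present; test concentration not given here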; conditions: S. pombe 972 growth, higher = more signal, called active from +8 up or from −8 down
# [14] = budding yeast growth modifiers under rapamycin – strain BY4716, OD600, 96 h, primary screen (AID 1091); further: test concentration not given here; conditions: S. cerevisiae BY4716 + rapamycin, higher = more signal, called active from +8 up or from −8 down
# [15] = molecular target: Torsin-1A-interacting protein 2 (Homo sapiens) (UniProt Q8NFQ8); assay: small molecules binding lysate-expressed LULL1 – cell lysate, human LULL1 lysate, 635/667 nm fluorescence, primary screen (AID 1092); conditions: small-molecule microarray, hLULL1 lysate binding, 635 nm fluorescence; higher = more signal;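 further: probe is lysate of COS7 cells overexpressing human LULL1; score merges per-feature 667 nm fluorescence with signal-to-noise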
# Torsin-1A-interacting protein 2 (Homo sapiens), sequence (Q8NFQ8 whole entry, looked up): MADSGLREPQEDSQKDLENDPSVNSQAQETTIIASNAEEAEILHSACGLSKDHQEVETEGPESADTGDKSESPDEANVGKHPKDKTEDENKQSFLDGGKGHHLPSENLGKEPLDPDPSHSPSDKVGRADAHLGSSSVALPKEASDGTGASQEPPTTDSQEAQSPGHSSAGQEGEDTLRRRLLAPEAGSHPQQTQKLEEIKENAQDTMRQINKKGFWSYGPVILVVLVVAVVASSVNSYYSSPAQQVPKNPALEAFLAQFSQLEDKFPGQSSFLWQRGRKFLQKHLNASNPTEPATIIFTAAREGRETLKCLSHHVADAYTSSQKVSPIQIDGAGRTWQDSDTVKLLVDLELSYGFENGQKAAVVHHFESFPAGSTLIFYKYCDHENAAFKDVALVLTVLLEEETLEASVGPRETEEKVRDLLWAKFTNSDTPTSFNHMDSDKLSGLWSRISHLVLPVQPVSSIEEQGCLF
# [16] = optical density change of DRC41 E. coli – strain DRC41, OD650, 24 h, E. coli filamentation project, primary screen (AID 1093);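 further: MC1000 strain lacking acrAB efflux and sulA so SOS filamentation is blocked; test concentration not given here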; conditions: E. coli DRC41 growth, higher = more signal, called active from +8 up or from −8 down
# [17] = probe aLefty2 binding to arrayed compounds – biochemical, biotinylated probe, 635/667 nm fluorescence, primary screen (AID 1094); conditions: small-molecule microarray, higher = more signal;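 further: score merges spot fluorescence near 667 nm with spot signal-to-noise ratio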
# [18] = system: Noggin (protein binding on small-molecule microarray); assay: small molecules binding Noggin protein – biochemical, 635/667 nm fluorescence, primary screen (AID 1095); conditions: 635 nm fluorescence, higher = more signal;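 further: score merges 667 nm feature fluorescence with signal to noise over triplicate slides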
# [19] = molecular target: Neurogenic locus notch homolog protein 3 (Homo sapiens) (UniProt Q9UM47); assay: small molecules binding NOTCH3 protein – biochemical, 635/667 nm fluorescence, primary screen (AID 1096); conditions: small-molecule microarray, 635 nm fluorescence, higher = more signal
# Neurogenic locus notch homolog protein 3 (Homo sapiens), sequence (Q9UM47 whole entry, looked up): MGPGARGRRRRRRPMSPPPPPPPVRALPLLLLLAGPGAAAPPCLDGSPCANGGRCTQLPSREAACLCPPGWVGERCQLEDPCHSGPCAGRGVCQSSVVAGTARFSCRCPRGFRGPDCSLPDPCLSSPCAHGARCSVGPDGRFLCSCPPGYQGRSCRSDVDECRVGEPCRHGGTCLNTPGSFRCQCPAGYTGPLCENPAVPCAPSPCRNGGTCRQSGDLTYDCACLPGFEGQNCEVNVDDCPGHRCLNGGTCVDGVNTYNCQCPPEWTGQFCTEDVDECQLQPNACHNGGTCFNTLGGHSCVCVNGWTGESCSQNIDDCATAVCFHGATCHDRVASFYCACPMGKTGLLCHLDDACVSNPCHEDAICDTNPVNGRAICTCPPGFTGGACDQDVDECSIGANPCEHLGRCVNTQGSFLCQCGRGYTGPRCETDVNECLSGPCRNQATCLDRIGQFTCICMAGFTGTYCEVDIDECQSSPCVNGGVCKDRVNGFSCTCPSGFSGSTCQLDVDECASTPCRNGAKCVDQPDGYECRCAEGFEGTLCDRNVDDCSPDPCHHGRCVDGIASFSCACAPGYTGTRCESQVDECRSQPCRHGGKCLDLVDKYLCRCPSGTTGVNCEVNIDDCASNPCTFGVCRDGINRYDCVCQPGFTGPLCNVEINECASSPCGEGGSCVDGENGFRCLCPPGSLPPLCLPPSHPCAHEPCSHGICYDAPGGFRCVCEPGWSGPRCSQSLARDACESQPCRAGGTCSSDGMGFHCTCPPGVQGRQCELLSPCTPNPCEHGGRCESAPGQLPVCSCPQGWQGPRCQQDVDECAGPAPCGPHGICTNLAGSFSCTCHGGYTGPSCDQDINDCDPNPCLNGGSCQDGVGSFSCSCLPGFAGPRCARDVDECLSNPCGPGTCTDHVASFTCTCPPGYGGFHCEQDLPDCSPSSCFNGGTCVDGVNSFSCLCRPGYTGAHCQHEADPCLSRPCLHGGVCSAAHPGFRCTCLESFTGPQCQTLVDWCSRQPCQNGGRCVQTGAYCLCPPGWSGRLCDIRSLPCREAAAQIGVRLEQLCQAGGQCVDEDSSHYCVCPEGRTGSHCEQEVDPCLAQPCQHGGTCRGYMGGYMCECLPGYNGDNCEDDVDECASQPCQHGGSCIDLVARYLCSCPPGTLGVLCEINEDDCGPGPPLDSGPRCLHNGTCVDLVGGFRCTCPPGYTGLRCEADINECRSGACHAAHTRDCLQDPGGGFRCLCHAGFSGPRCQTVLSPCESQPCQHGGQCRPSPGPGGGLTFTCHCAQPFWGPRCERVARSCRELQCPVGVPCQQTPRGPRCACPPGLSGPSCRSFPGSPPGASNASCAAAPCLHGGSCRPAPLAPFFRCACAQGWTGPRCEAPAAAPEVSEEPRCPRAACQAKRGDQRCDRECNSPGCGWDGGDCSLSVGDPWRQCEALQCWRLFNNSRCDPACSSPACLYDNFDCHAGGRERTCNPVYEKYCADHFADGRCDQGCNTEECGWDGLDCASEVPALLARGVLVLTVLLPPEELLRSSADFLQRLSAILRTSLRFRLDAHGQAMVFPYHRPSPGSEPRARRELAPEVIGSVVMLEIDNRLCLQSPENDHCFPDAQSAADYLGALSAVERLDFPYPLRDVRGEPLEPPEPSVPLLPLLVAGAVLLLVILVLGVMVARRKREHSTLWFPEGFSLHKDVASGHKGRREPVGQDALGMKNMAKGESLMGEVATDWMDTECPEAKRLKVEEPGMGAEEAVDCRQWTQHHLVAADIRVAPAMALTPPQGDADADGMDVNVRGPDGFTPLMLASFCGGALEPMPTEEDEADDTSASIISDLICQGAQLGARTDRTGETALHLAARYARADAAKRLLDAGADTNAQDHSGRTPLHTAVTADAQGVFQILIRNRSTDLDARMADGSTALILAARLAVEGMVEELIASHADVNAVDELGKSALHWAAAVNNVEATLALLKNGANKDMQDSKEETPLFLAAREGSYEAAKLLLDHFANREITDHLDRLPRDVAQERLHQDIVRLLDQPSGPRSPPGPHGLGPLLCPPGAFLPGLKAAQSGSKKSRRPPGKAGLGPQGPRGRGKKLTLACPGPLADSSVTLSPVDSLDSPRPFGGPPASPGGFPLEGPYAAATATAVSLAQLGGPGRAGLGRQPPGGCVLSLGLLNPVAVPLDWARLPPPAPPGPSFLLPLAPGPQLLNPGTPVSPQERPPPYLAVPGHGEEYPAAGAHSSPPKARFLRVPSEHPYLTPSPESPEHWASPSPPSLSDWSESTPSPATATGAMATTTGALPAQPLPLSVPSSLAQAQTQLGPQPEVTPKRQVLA
# [20] = probe aEGFR binding to arrayed compounds – biochemical, biotinylated probe, 635/667 nm fluorescence, primary screen (AID 1097); conditions: small-molecule microarray, higher = more signal;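 further: probe is a biotinylated anti-EGFR antibody binding compounds printed on slides; score combines fluorescence near 667 nm and signal to noise of each spot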
SMILES,composite z-score [1],composite z-score [2],composite z-score [3],composite z-score [4],composite z-score [5],composite z-score [6],composite z-score [7],z-score [8],composite z-score [9],composite z-score [10],composite z-score [11],z-score [12],z-score [13],z-score [14],composite z-score [15],z-score [16],composite z-score [17],composite z-score [18],composite z-score [19],composite z-score [20]
COc1ccc(NN2C(C(O)c3ccc([N+](=O)[O-])cc3)C=CC3C(=O)N(C4CCCCC4)C(=O)C32)cc1 (stereo not given),0.091,-0.174,-0.0782,0.389,0.901,0.348,0.755,-0.068 (inactive),0.844,-0.0346,0.849,0.346 (inactive),0.811 (inactive),0.572 (inactive),2.69,-0.103 (inactive),0.192,-0.0162,1.09,-0.143
COC(=O)[C@@]1(Cc2ccc(OC)cc2)[C@H]2c3cc(C(=O)N(C)C)n(Cc4cccc5ccccc45)c3C[C@H]2CN1C(=O)c1ccccc1,-0.193,1.16,0.118,1.15,1.27,1.79,1.36,0.189 (inactive),1.33,0.534,0.219,-0.386 (inactive),0.514 (inactive),1.46 (inactive),2.78,-0.223 (inactive),1.07,0.841,0.481,0.92
COCCOC(=O)N1C(=O)[C@@]2(c3cc(C#CCCO)ccc31)[C@H](c1ccc(OCCO)cc1)N1[C@H](c3ccccc3)[C@H](c3ccccc3)OC(=O)[C@H]1[C@@H]2C(=O)N1CCN(c2ncccn2)CC1,-0.204,-0.0161,-0.0972,0.281,1.33,0.317,1.23,-0.37 (inactive),0.658,0.0274,1.55,-0.01 (inactive),0.342 (inactive),2.94 (inactive),2.42,-0.0542 (inactive),-0.123,1.23,1.06,-0.0066
COCCCN1C(=O)[C@@]2(c3ccc([N+](=O)[O-])cc3)CC(=O)N(C3CCCCC3)[C@@H]2c2ccc(CO)cc21,-0.246,0.178,-0.153,-0.118,-0.537,-0.214,0.467,1.07 (inactive),-0.036,-0.134,0.996,0.134 (inactive),0.734 (inactive),-1.35 (inactive),-0.701,0.56 (inactive),-0.0782,0.549,-0.37,-0.128
COc1cc2c(cc1O)C=[N+](Cc1cccc(OC(F)(F)F)c1)CC2,-0.193,0.137,-0.106,-0.0214,0.457,0.529,0.544,-0.886 (inactive),-0.0596,-0.374,0.224,-1.65 (inactive),-3.24 (inactive),-1.98 (inactive),0.319,-1.31 (inactive),-0.103,-0.0304,-0.0987,-0.171
COc1ccc([Si](C)(C)[C@H]2[C@H](CC(=O)N3CCC[C@H]3CO)O[C@@]3(C(=O)N(Cc4cccc(N5C(=O)c6cccc7cccc5c67)c4)c4ccccc43)[C@@H]2C)cc1,-0.354,-0.0115,0.0686,0.483,0.818,1.77,0.981,-4.24 (inactive),0.305,0.166,1.56,-0.0977 (inactive),0.696 (inactive),-0.15 (inactive),2.08,-0.0831 (inactive),0.031,1.57,1.05,-0.0549
O=C1OCCC/C=C\[C@H]2OC34C=CCN(Cn5nnc6ccccc65)C(=O)[C@H]3N(CCCCCCO)C(=O)[C@@H]4C12 (stereo not given in full),0.144,1.57,-0.167,-1.04,-0.969,0.0553,1.25,-0.584 (inactive),-0.582,-0.273,0.827,-3.24 (inactive),-0.0541 (inactive),-1.28 (inactive),3.5,2.87 (inactive),-0.181,-0.272,-0.269,-0.224
COc1ccc(C(O)C2C=CC3C(=O)N(c4ccccc4)C(=O)C3N2Nc2ccc(C(C)C)cc2)cc1OCc1ccccc1 (stereo not given),0.838,0.369,0.227,1.08,1.61,1.26,1.1,-1.44 (inactive),1.62,-0.168,1.61,0.345 (inactive),0.309 (inactive),-0.707 (inactive),2.97,-3.72 (inactive),0.308,0.112,1.03,0.339
COc1ccc(C(=O)O[C@H]2CC[C@]3(C)C4=C(CCC3C2(C)C)[C@]2(C)CC[C@H]([C@H](C)CCCC(C)C)[C@@]2(C)CC4)cc1 (stereo not given in full),-0.581,0.191,-0.128,0.338,0.611,0.133,0.456,-1.16 (inactive),0.18,0.0749,0.193,-0.292 (inactive),-1.52 (inactive),-0.262 (inactive),-0.445,1.71 (inactive),-0.0561,0.546,0.947,-0.0828
